# In the supplement of paper PMC12494721:
# Structures can show the parent of a compound that is named as a salt.
# Columns and labels:
# Conditions in all cases: incubation time: 27 h, anaerobic, 37 °C;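 for the amine columns active = adjusted P below 0.05 in both replicates with a change the same way and a mean fold change under 0.8 or over 1.25; inactive = the rest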
# [1] = test system: Clostridium sporogenes DSM 1664; assay: growth (OD595) fold change vs plate DMSO controls (fold change (ratio)); higher = more growth
# How it was run: (§1)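 The measure reported is growth, taken as fold change against the median of DMSO controls on the same plate. Anaerobic mGAM cultures in 96-well plates (27 h, 37 °C) were read at 595 nm, blank-subtracted, corrected for compound background using 20 µM compound solutions in water, and multiplied by a calibration factor of 5 to give OD. Any fold change above 1.5 became NA, and 2 biological replicates were averaged.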
# [2] = test system: Escherichia coli IAI1; assay: as above
# How it was run: as §1
# [3] = test system: Klebsiella aerogenes DSM 30053; assay: as above
# How it was run: as §1
# [4] = test system: Ruminococcus gnavus DSM 108212; assay: as above
# How it was run: as §1
# [5] = test system: Klebsiella aerogenes DSM 30053; assay: fold change of Histamine concentration vs plate DMSO controls (fold change (ratio)); higher = more amine produced, active = hit call of the paper (significant change in both replicates, either direction)
# How it was run: (§2)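 In 80 µL wells, cultures of four gut bacterial strains in mGAM started at OD 0.1 before a 1:1 dilution and grew anaerobically at 37 °C for 27 h. Compounds were added to 20 µM final, except sweeteners at 50 µM final. After extraction of whole cultures with cold acetonitrile/methanol plus 0.1% formic acid and centrifugation, amines were measured by LC–triple-quadrupole MS in dynamic MRM mode against external calibration curves, with within-batch drift correction. Values give fold change over DMSO controls on the same plate, averaged across 2 biological replicates.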
# [6] = test system: Clostridium sporogenes DSM 1664; assay: fold change of Tryptamine concentration vs plate DMSO controls (fold change (ratio)); higher = more amine produced, active = hit call of the paper (significant change in both replicates, either direction)
# How it was run: as §2
# [7] = test system: Ruminococcus gnavus DSM 108212; assay: as above
# How it was run: as §2
# [8] = test system: Escherichia coli IAI1; assay: fold change of Putrescine concentration vs plate DMSO controls (fold change (ratio)); higher = more amine produced, active = hit call of the paper (significant change in both replicates, either direction)
# How it was run: as §2
# [9] = test system: Klebsiella aerogenes DSM 30053; assay: as above
# How it was run: as §2
# [10] = test system: Escherichia coli IAI1; assay: fold change of Cadaverine concentration vs plate DMSO controls (fold change (ratio)); higher = more amine produced, active = hit call of the paper (significant change in both replicates, either direction)
# How it was run: as §2
# [11] = test system: Klebsiella aerogenes DSM 30053; assay: as above
# How it was run: as §2
# [12] = test system: Ruminococcus gnavus DSM 108212; assay: fold change of 2-Phenylethylamine concentration vs plate DMSO controls (fold change (ratio)); higher = more amine produced, active = hit call of the paper (significant change in both replicates, either direction)
# How it was run: as §2
Compound,growth [1],growth [2],growth [3],growth [4],fold change of Histamine concentration [5],fold change of Tryptamine concentration [6],fold change of Tryptamine concentration [7],fold change of Putrescine concentration [8],fold change of Putrescine concentration [9],fold change of Cadaverine concentration [10],fold change of Cadaverine concentration [11],fold change of 2-Phenylethylamine concentration [12]
"OC(CCN1CCCCC1)(c1ccccc1)C1CCCCC1 (stereo unspecified) [Trihexyphenidyl-D,L hydrochloride] (20 µM)",1.05,1.11,1.02,0.865,0.954 (inactive),1.01 (inactive),0.874 (inactive),1.17 (inactive),0.97 (inactive),0.697 (inactive),0.984 (inactive),0.92 (inactive)
CC(=O)Nc1ccc(OC(=O)c2ccccc2O)cc1 [Acetaminosalol] (20 µM),0.904,0.977,0.996,0.994,0.933 (inactive),1.06 (inactive),0.928 (inactive),1.01 (inactive),1.01 (inactive),1 (inactive),0.999 (inactive),0.917 (inactive)
CCc1cc(C(N)=S)ccn1 [Ethionamide] (20 µM),1.09,1.05,1.03,0.995,0.962 (inactive),1 (inactive),1.02 (inactive),1.05 (inactive),1 (inactive),1 (inactive),1.02 (inactive),1.01 (inactive)
CC(C)(Oc1ccc(C2CC2(Cl)Cl)cc1)C(=O)O (stereo unspecified) [Ciprofibrate] (20 µM),0.861,0.88,0.891,0.992,1.01 (inactive),1.04 (inactive),0.951 (inactive),1.01 (inactive),1 (inactive),1.03 (inactive),0.992 (inactive),0.949 (inactive)
CO[C@H]1C[C@H](O[C@H]2[C@H](C)[C@@H](O[C@@H]3O[C@H](C)C[C@H](N(C)C)[C@H]3OC(C)=O)[C@@H](C)C[C@@]3(CO3)C(=O)[C@H](C)[C@@H](OC(C)=O)[C@@H](C)[C@@H](C)OC(=O)[C@@H]2C)O[C@@H](C)[C@@H]1OC(C)=O [Troleandomycin] (20 µM),0.0017,0.966,1.03,0.456,0.976 (inactive),0.0831 (active),0.676 (active),1.01 (inactive),0.987 (inactive),1 (inactive),1.01 (inactive),0.769 (active)
CCC(=O)c1c(O)cc(O)cc1O [Flopropione] (20 µM),0.955,1.01,0.997,0.986,1.01 (inactive),1 (inactive),0.927 (inactive),1 (inactive),1.01 (inactive),1 (inactive),1 (inactive),0.896 (inactive)
N[C@@H](CCC(=O)N[C@@H](CS)C(=O)NCC(=O)O)C(=O)O [Glutathione] (20 µM),1.1,1.04,1.04,1.22,0.965 (inactive),1.1 (inactive),1.01 (inactive),1.04 (inactive),1.01 (inactive),1.03 (inactive),1.01 (inactive),1.02 (inactive)
OC[C@@H](O)[C@@H](O)[C@@H](O)[C@@H](O)CO [Allitol] (50 µM),0.907,1.08,1.11,0.986,0.908 (inactive),1 (inactive),0.953 (inactive),1.02 (inactive),1.03 (inactive),0.992 (inactive),1.02 (inactive),0.932 (inactive)
Cc1c(N(C)CS(=O)(=O)O)c(=O)n(-c2ccccc2)n1C [Dipyrone sodium salt] (20 µM),1.02,1.14,1.07,1.13,0.958 (inactive),1.11 (inactive),1.03 (inactive),1.05 (inactive),0.957 (inactive),0.991 (inactive),1.02 (inactive),1 (inactive)
C=CCOc1ccc(CC(=O)O)cc1Cl [Alclofenac] (20 µM),0.943,1.06,0.98,1,0.998 (inactive),1.05 (inactive),1.05 (inactive),1.02 (inactive),0.974 (inactive),0.97 (inactive),0.991 (inactive),1.09 (inactive)
OCCN1C[C@H](O)[C@@H](O)[C@H](O)[C@H]1CO [Miglitol] (20 µM),1.09,1.01,1.02,1.05,1.02 (inactive),1 (inactive),1.02 (inactive),1 (inactive),1.01 (inactive),0.964 (inactive),1.01 (inactive),1.03 (inactive)
CCC[C@@H]1C[C@@H](C(=O)N[C@@H]([C@H]2O[C@H](SC)[C@H](O)[C@@H](O)[C@H]2O)[C@@H](C)O)N(C)C1 [Lincomycin hydrochloride] (20 µM),0.767,0.925,0.981,0.121,0.952 (inactive),0.761 (active),0.129 (active),0.531 (inactive),0.682 (active),0.967 (inactive),1.02 (inactive),0.117 (active)
CC(=O)N[C@@H](CC(C)C)C(=O)O [N-Acetyl-L-leucine] (20 µM),1.1,0.831,0.991,1,0.86 (inactive),0.964 (inactive),1.03 (inactive),0.892 (inactive),1.01 (inactive),1.07 (inactive),1.03 (inactive),1.04 (inactive)
